The results in this text go back to PubChem BioAssay (EPA / NIEHS).

Several values for one entry are separate records, joined by “and”; a condition that tells them apart may be missing. Equal values may be shown once. More than one record can exist for a structure, and the calls need not agree. Activity calls are given as the source filed them. Rule for the calls: active = hit-call score of the fitted dose curve at least 0.9, where 1 is the maximum; inactive = score below 0.9.

As usually defined, the AC50 is the midpoint of the concentration-response curve, whichever way the signal moves.

A short description of this test: BSK_hDFCGF_Proliferation: Cell Proliferation Assessment in the BioMAP Diversity Plus: hDFCGF Assay (AID 2283059).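 Note: curves fitted for both rise and fall of signal versus DMSO baseline.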 Particulars: primary human foreskin fibroblasts. Here is the method:
BSK_hDFCGF is a cell-based, multiplexed-readout assay that uses foreskin fibroblast, a human skin primary cell, with measurements taken at 24 hours after chemical dosing in a 96-well plate.BSK_hDFCGF_Proliferation is an assay component measured in the BSK_hDFCGF assay. It measures […] related to cell proliferation using Sulforhodamine staining technology.Data from the assay component BSK_hDFCGF_Proliferation was analyzed into 1 assay endpoint. This assay endpoint, BSK_hDFCGF_Proliferation, was analyzed with bidirectional fitting relative to DMSO as the negative control and baseline of activity. Using a type of viability reporter, measures of total protein for gain or loss-of-signal activity can be used to understand the viability at the cellular-level. Furthermore, this assay endpoint can be referred to as a secondary readout, because this assay has produced multiple assay endpoints where this one serves a viability function. To generalize the intended target to other relatable targets, this assay endpoint is annotated to the cell cycle intended target family, where the subfamily is proliferation.
The levels of cell surface (or secreted, indicated by the prefix "s") biomarker endpoints were measured by ELISA. Overt cytotoxicity to cells in confluent adherent cultures (all systems other than the BT system) was assessed by measuring total protein levels using sulforhodamine B (SRB) staining in parallel cultures at the time of biomarker measurements, indicated as SRB endpoints. For proliferation assays for adherent cell types, individual cell types are cultured at sub-confluence and relative cell numbers quantified by SRB staining at time points optimized for each system (48 h: 3C and CASM3C systems; 72 h: BT and HDF3CGF systems; 96 h: SAg system). SRB was performed by staining cells with 0.1% SRB after fixation with 10% TCA and reading wells at 560 nm.Viability and proliferation of PBMC (T cells) was quantified by Alamar Blue reduction for the SAg and BT systems. For PBMC viability (referred to as PBMC Cytotoxicity within the assay endpoint names), cells were plated (75,000/well in a 96-well plate) and then chemical samples added for 1 h before addition of activators, SEB and TSST-1 (20 ng/mL final concentration each). Cells were incubated for 90 h. Then, Alamar Blue (20 uL/well) (Invitrogen, Cat DAL1100) was added for 6 h, and the plates were read with a fluorescence microplate reader at 546/580 nm (excitation/emission). For PBMC proliferation, cells were plated and activated as above but incubated for only 16 h prior to addition of Alamar Blue. Plates were read after 6 h.
Consider `Nc1nc(N)nc(NC2CC2)n1`, for which the outcome was inactive. With `CNC(=O)Oc1cccc2c1OC(C)(C)O2`, the result was inactive. `CC1=NNC(=O)N(/N=C/c2cccnc2)C1`: the result was inactive. The same measure, in the same setting: the entry for `S=C1NCCN1` is “inactive”.

Regarding `FC(F)C(F)(F)OCC(Cn1cncn1)c1ccc(Cl)cc1Cl` (stereo not given), the AC50 is 5.24 µM (active). Same read-out and setting: the value for `CCc1cccc(CC)c1N(COC)C(=O)CCl` was 13.8 µM (active).

Turning to `CN1COCN(Cc2cnc(Cl)s2)C1=N[N+](=O)[O-]`, the result was inactive. With `CCCCOC(=O)[C@@H](C)Oc1ccc(Oc2ccc(C#N)cc2F)cc1`, the result was inactive. Consider `CCOP(=S)(OCC)OC(Cl)C(Cl)(Cl)Cl` (stereo not given), for which the result was inactive. Take `C[Si](Cn1cncn1)(c1ccc(F)cc1)c1ccc(F)cc1`: the outcome was inactive. For the compound `CSC1=N[C@@](C)(c2ccccc2)C(=O)N1Nc1ccccc1`, the AC50 is 23.3 µM (active).

Regarding `CCOP(=S)(OCC)Oc1cc(C)nc(C(C)C)n1`, the outcome was inactive. In the case of `CC(Oc1cccc(Cl)c1)C(=O)O` (stereo not given), the outcome was inactive. On to `COc1ccc(C(=CC(=O)N2CCOCC2)c2ccc(Cl)cc2)cc1OC`, for which the outcome was inactive.

For the compound `CNc1cnn(-c2cccc(C(F)(F)F)c2)c(=O)c1Cl`, the result was inactive. Regarding `O=c1ccc(=O)[nH][nH]1`, the outcome was inactive. As to `CCOP(=O)(NC(C)C)Oc1ccc(SC)c(C)c1` (stereo not given), the result was inactive.

For the compound `CCCSP(=O)(OCC)SCCC`, the outcome was inactive. Same read-out and setting: the entry for `CN(C)C(=O)Nc1cccc(C(F)(F)F)c1` is “inactive”.

As for `CC(C)=CC1C(C(=O)OCN2C(=O)C3=C(CCCC3)C2=O)C1(C)C` (stereo not given), the AC50 is 15.5 µM (active). As to `CCOP(=S)(OCC)Oc1ccc([N+](=O)[O-])cc1`, the AC50 is 14.2 µM (active).

With `CCCCOC(=O)c1ccccc1C(=O)O`, the outcome was inactive.

On to `CCOC(=O)CC(SP(=O)(OC)OC)C(=O)OCC` (stereo not given), for which the result was inactive. Consider `CSc1nnc(C(C)(C)C)c(=O)n1N`, for which the result was inactive.

As for `O=C(O)c1cc(Oc2ccc(C(F)(F)F)cc2Cl)ccc1[N+](=O)[O-]`, the outcome was inactive. `C=C(C)[C@H]1Cc2c(ccc3c2O[C@@H]2COc4cc(OC)c(OC)cc4[C@@H]2C3=O)O1`: the half-maximal activity concentration (AC50) is 0.486 µM (active). For `CCOP(=S)(Oc1cnc(C(C)(C)C)nc1)OC(C)C` (stereo not given), the half-maximal activity concentration (AC50) was 31.7 µM (active). Consider `CCC(=NOC/C=C/Cl)C1=C(O)CC(C2CCOCC2)CC1=O` (stereo not given), for which the result was inactive.

As for `COc1cc(OC)nc(Sc2cccc(Cl)c2C(=O)O)n1`, the result was inactive.

Turning to `CC(COc1ccc(Oc2ccccc2)cc1)Oc1ccccn1` (stereo not given), the AC50 was 10.8 µM (active). For the compound `CC(C)N(C(=O)SCC(Cl)=C(Cl)Cl)C(C)C`, the half-maximal activity concentration (AC50) is 36.6 µM (active). The same measure, in the same setting: the figure for `Nc1c(Cl)cc([N+](=O)[O-])cc1Cl` is 27.6 µM (active); for `CCCCN(CC)c1c([N+](=O)[O-])cc(C(F)(F)F)cc1[N+](=O)[O-]` it is 27.9 µM (active); for `O=[N+]([O-])c1cc(C(F)(F)F)c(Cl)c([N+](=O)[O-])c1Nc1ncc(C(F)(F)F)cc1Cl` it is 546 nM (active) and 1.8 µM (active). Turning to `CCCOc1nn(C(=O)NS(=O)(=O)c2ccccc2C(=O)OC)c(=O)n1C`, the result was inactive. Consider `CN(C)[C@@H]1C(=O)C(C(N)=O)=C(O)[C@@]2(O)C(=O)C3=C(O)c4c(O)cccc4[C@@](C)(O)[C@H]3[C@H](O)[C@@H]12`, for which the AC50 is 19.6 µM (active) and 13.9 µM (active); the outcome was inactive. With `N#CSCSC#N`, the concentration at half-maximal activity (AC50) is 0.225 µM (active).

In the case of `C#CCC1=C(C)C(OC(=O)C2C(C=C(C)C)C2(C)C)CC1=O` (stereo not given), the AC50 is 31.5 µM (active). On to `COc1cccc(C(=O)NN(C(=O)c2cc(C)cc(C)c2)C(C)(C)C)c1C`, for which the outcome was inactive.
